For this assay, the system named is CAMK2G. The conditions noted are these: concentration: 1 μM, replicates: in singlicate; n = 1.
Take `O=C(Nc1n[nH]c2cc(-c3cccs3)ccc12)C1CC1` [SB-731284]: the “%Inh” value is reported as 0%.
With `Fc1cc(Cl)ccc1Nc1ccnc2cc(-c3ccc(CN4CCSCC4)o3)ccc12` [GW560106], the “%Inh” value is given as 17%.
As to `Fc1cc(Cl)ccc1Nc1ccnc2cc(-c3ccc(CN4CCOCC4)o3)ccc12` [GW560109], the “%Inh” value is recorded as 0%.
As for `COc1ccc(NC(=O)c2ccoc2)cc1-c1ccc(C(=O)NCC2CC2)cc1` [GW810437], the “%Inh” value was 0%.
Regarding `COC(=O)Nc1nc2ccc(Oc3ccc(CC(=O)Nc4cc(C(F)(F)F)ccc4F)cc3)cc2[nH]1` [GW680903], the “%Inh” value came to 12%.
With `O=C(Nc1n[nH]c2nc(-c3cccc(O)c3)ccc12)C1CC1` [SB-711805], the “%Inh” value worked out at 0%.
In the case of `Cc1cccc(Nc2nc(N[C@H]3CCCC[C@H]3N)ncc2C(N)=O)c1.Cl` [GSK986310], the “%Inh” value was found to be 33%.
Consider `CCn1c(-c2nonc2N)nc2c(-c3ccccc3)ncc(OCCCN)c21.O=C(O)C(F)(F)F.O=C(O)C(F)(F)F` [GSK260205], for which the “%Inh” value was determined as 14%.
For `COc1ccc(C)c(Nc2ccnc(Nc3ccc(-c4cnc[nH]4)cc3)n2)c1.Cl` [GW784041] the value was 0%; for `CS(=O)(=O)c1cccc(CNc2nc(Nc3ccc4c(c3)CCC(=O)N4)ncc2C(F)(F)F)c1`, 0%; for `O=C(O)C(F)(F)F.O=c1[nH]ccc2nc(N[C@@H]3CCNC3)nc(Nc3ccc4c(c3)S(=O)(=O)CC4)c12` [GSK2181306], 52%.
For the compound `COc1cc(Nc2nccc(N3CCC(NS(=O)(=O)c4ccc(NC(C)=O)cc4)CC3)n2)cc(OC)c1OC` [GSK1379825], the “%Inh” value worked out at 12%.
As for `CN(C)CCNS(=O)(=O)c1ccc(-c2ccnc3[nH]ccc23)cc1` [GSK977620], the “%Inh” value worked out at 5%.
As for `Nc1cccc(-c2ccc3c(N)n[nH]c3c2)c1` [GSK2193613], the “%Inh” value turned out to be 26%.
`Cc1ccc(NC(=O)c2ccnc(N3CCCCC3)c2)cc1-c1ccc(C(=O)NCC2CC2)cc1` [GW775610]: the “%Inh” value came out at 0%.
For `c1ccc(Oc2ccc(Nc3ccnc4cc(-c5ccc(CN6CCCCC6)o5)ccc34)cc2)nc1` [GW567143] the value was 0%; for `CC(C)c1nc(-c2cccc(NS(=O)(=O)c3c(F)cccc3F)c2)c(-c2ccnc(Nc3ccc(N4CCOCC4)nc3)n2)s1.Cl` [GSK1723980], 10%.
`CN(c1ccc(NC(=O)N2CCN(CCCN3CCOCC3)CC2)cc1)c1ccnc(Nc2ccc(CS(C)(=O)=O)cc2)n1.Cl` [GW830899]: the “%Inh” value was determined as 0%.
Turning to `Cn1cc(-c2ccc3c(c2)CCN3C(=O)Cc2cc(F)cc(F)c2F)c2c(N)ncnc21` [GSK2634140], the “%Inh” value was 11%.
Take `CC(C)NCC(Cc1ccccc1)NC(=O)c1cc(Br)c(-c2ccnc3[nH]ccc23)s1.Cl.Cl` (stereo not shown) [GSK1383281]: the “%Inh” value came out at 15%.
The value for `COc1cccc(C2=C(Nc3cccc(O)c3)C(=O)NC2=O)c1` [SB-390771] was 34%.
With `COc1cccc(CC(=O)N2CCc3cc(-c4cn(C)c5ncnc(N)c45)ccc32)c1` [GSK2608899], the “%Inh” value is 27%.
Regarding `O=C(Nc1n[nH]c2nc(-c3ccccc3O)ccc12)C1CC1` [SB-711880], the “%Inh” value came to 0%.
On to `N#CC1(c2cccc(C(=O)Nc3cccc(Oc4ccc5nc(NC(=O)C6CC6)sc5n4)c3)c2)CC1`, for which the “%Inh” value is recorded as 100%.
For `COc1cc(Nc2nccc(N3CCC(NC(=O)Nc4ccc5c(c4)OCO5)C3)n2)cc(OC)c1OC` (stereo not shown) [GSK1379766] the value was 28%; for `Cc1ccc(-c2ccc3occ(-c4ccc(S(C)=O)cc4)c3c2)nn1` (stereo not shown), 0%.
The value for `CN(c1ccc(F)c(NC(=O)c2cccc(OC(C)(C)C#N)c2Cl)c1)c1ccc2nc(NC(=O)C3CC3)sc2n1` was 8%; that for `CN(c1ccc2c(c1)nc(NCc1ccccc1)n2C)c1ccnc(Nc2ccc(CS(C)(=O)=O)cc2)n1.Cl` [GW811603] was 0%; that for `Nc1ncc(-c2ccc3nccc(-c4ccncc4)c3c2)cc1S(=O)(=O)N1CCCCC1` [GSK1693850] was 14%.
As for `Nc1ncc(-c2cn[nH]c2)c2scc(-c3ccc4c(c3)CCN4C(=O)Cc3ccccc3)c12` [GSK2593067], the “%Inh” value amounted to 18%.
For `CN(C)c1ncnc2nc[nH]c12` [SKF-31736] the value was 29%; for `Cl.Cl.NC(CNC(=O)c1cc(Br)c(-c2ccnc3[nH]ccc23)s1)c1ccccc1` (stereo not shown) [GSK1322949], 48%; for `CNc1nccc(-c2ccc3c(N)n[nH]c3c2)n1` [GSK2206003], 33%.
Take `COc1cc(Nc2ccnc3cc(-c4ccncc4)ccc23)cc(OC)c1OC.Cl` [GW494610]: the “%Inh” value is on record as 7%.
For `COc1cccc(-c2nc(-c3ccccc3)[nH]c2-c2ccncc2)c1` [SB-610250] the value was 2%.
For `O=C1NC(=O)C(c2ccccc2Cl)=C1Nc1cccc(Cl)c1` [SB-342409], the “%Inh” value worked out at 19%.
Turning to `O=C(O)C(F)(F)F.O=c1[nH]ccc2nc(N[C@@H]3CCNC3)nc(Nc3cc(Cl)cc(Cl)c3)c12` [GSK2188764], the “%Inh” value came to 57%.

The values above are taken from publication PMC5540273 (PLoS ONE, 2017).
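Also: KINOMEscan kinase panel screen.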
